IL1B secr inh: qHTS for Inhibitors of Inflammasome Signaling: IL-1-beta AlphaLISA Primary Screen; THP-1 LPS/ATP IL-1B secretion, AlphaLISA, 16 h; active compounds read low; activity change, % at 57.5 µM; actives 4.7% (n = 360,000); in the data active means activity change below about -50%; inconclusive means mostly about -30% to -49%
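THP-1 cells pretreated 1 hr with compounds (up to 57.5 uM final), then stimulated with LPS (250 ng/mL final) plus ATP (1.25 mM final); secreted IL-1B measured by AlphaLISA after 16 hr, decreased signal indicating inhibition.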
DT40 TDP1 CPT: qHTS for Inhibitors of human tyrosyl-DNA phosphodiesterase 1 (TDP1): qHTS in cells in presence of CPT. chicken DT40 Tdp1-/-;hTDP1 cells + 20 nM CPT, ATP luminescence, 48 h. Potency, µM (titrated, usually from 46.2 µM), inactives show top-dose activity change, negative = growth inhibition, usual class: inhibitors. actives 12% (n = 420,000). AID 686979, 2013; further: potency means the concentration at half of the fitted maximal effect; nearly all actives have a fitted effect of over 55% in size
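Cell growth measured by CellTiter-Glo luminescence after a minimum 48 h, 37 C compound exposure with 20 nM CPT in Tdp1-knockout DT40 cells stably expressing hTDP1, seeded 400/well; qHTS titration format.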
HT1080NT lethal: qHTS for induction of synthetic lethality in tumor cells producing 2HG: qHTS for the HT-1080-NT fibrosarcoma cell line | HT-1080-NT fibrosarcoma viability, CellTiter-Glo ATP luminescence, 48 h | Potency, µM (titrated, usually from 46.1 µM), for the others: top-dose activity, negative = less viability, actives largely listed as cytotoxic | actives 1.6% (n = 360,000);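 further: NT is the 2HG producing partner of a matched IDH1 knockdown line; potency means the concentration at half of the fitted maximal effect; 0% = DMSO-treated cells and -100% = media-only wells without cells; nearly all actives have a fitted effect of over 55% in size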
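Compounds were tested in concentration-response format on HT-1080-NT cells for 48 hours at 37 degrees C. Cell viability came from CellTiter-Glo luminescence; curves were classified by r2, response magnitude and activity.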
DT40 TDP1 no CPT: qHTS for Inhibitors of human tyrosyl-DNA phosphodiesterase 1 (TDP1): qHTS in cells in absence of CPT; DT40 Tdp1-/- hTDP1 cells, no CPT, ATP luminescence, 48 h; Potency, µM (highest dose often 46.2 µM), without a hit: at the top dose activity change, negative = growth inhibition, most hits filed as inhibitors; actives 15% (n = 420,000); AID 686978, 2013; further: potency means the concentration at half of the fitted maximal effect; nearly all actives have a fitted effect of over 55% in size
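Stably hTDP1-transfected Tdp1-null chicken DT40 cells were treated with library compounds minus camptothecin and grown for at least 48 hr at 37 °C, after which cellular ATP was quantified by luminescence.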
HT1080 IDH1KD tx: qHTS for induction of synthetic lethality in tumor cells producing 2HG: qHTS for the HT-1080-IDH1KD cell line; Potency, µM (titrated, usually from 46.1 µM), for inactives: at the highest dose activity, negative = toxicity, hits mostly cytotoxic; HT-1080 IDH1 knockdown viability, ATP luminescence, 48 h; actives 2% (n = 360,000); AID 686971, 2013;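 further: potency means the concentration at half of the fitted maximal effect; 0% = DMSO wells and -100% = cell-free medium wells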
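In this qHTS, HT-1080 cells depleted of IDH1 are exposed for 48 h at 37 °C to compound titrations. Toxicity is scored from CellTiter-Glo luminescence, with DMSO as full viability and medium alone as none.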
The depositor's hits bear a star; ? = inconclusive; / = no result given. Compounds with a hit are over-represented: about 19% of the library has one in this group of screens. Unless noted, the call rests on the fitted dose curve; in most records, active means well fitted curve in the direction sought with a large enough effect; inconclusive means small, poorly fitted or top-dose-only effect, or another doubt; inactive means no such curve, though single readings can be large; an effect the other way counts as inactive or inconclusive. Unless noted, on the % scale 0 is the no-effect control and ±100 the full control effect.

SMILES | IL1B secr inh | DT40 TDP1 CPT | HT1080NT lethal | DT40 TDP1 no CPT | HT1080 IDH1KD tx
CCN(c1ccccc1)S(=O)(=O)c1ccc2c(c1)OCCO2 | 54.7 | 16.4µM* | 5.1% | ? | -1.4%
CCOC(=O)c1sc(NC(=O)CC)nc1C | -26.9 | -1.7% | 10.4% | -8.1% | -1.3%
Cc1ccc(OCCC(=O)N2CCN(c3ccc(O)cc3)CC2)cc1 | 23.5 | ? | ? | 16.4µM* | 7.31µM*
CCOC(=O)c1cnc2cc(C(F)(F)F)ccc2c1N1CCN(c2ccc(F)cc2)CC1 | / | ? | / | 20.6µM* | /
Cn1nnnc1SCC(=O)Nc1ccc(Cl)c(S(=O)(=O)N2CCOCC2)c1 | -26.3 | -2.0% | 0.0% | -12.0% | 2.1%
CCn1c(O)c(N=N)c2ccccc21 | -5.6 | 20.4% | 4.7% | 4.1% | 0.0%
O=C(NCc1ccccc1)c1ccc(Cl)cc1 | 6.8 | 2.7% | 12.3% | 3.2% | 4.7%
CCc1nc2c(OCc3ccc(C#N)cc3)cccn2c1N(C)C(=O)c1ccc(C)cc1 | -20.1 | 18.4µM* | 4.6% | 18.4µM* | 1.9%
C=C1CCN([C@@H](Cc2ccccc2)C(=O)NCc2ccc(Cl)c(Cl)c2)S(=O)(=O)c2ccccc21 | -16.6 | ? | 0.0% | ? | -14.1%
Cc1ccc(NC(=O)C2CCCN(c3ncnc4c3nc3n4CCCCC3)C2)cc1F (centres undefined) | / | 18.4µM* | / | 23.1µM* | /
CCOc1ccccc1N(CC)C(=O)Cn1ncc2c1-c1ccccc1OC2 | / | 20.6µM* | / | 16.4µM* | /
Cc1cc(C)n(CCCNCC(O)c2ccccc2)n1 (centres undefined) | 16.5 | 0.6% | 9.7% | -17.7% | 4.7%
O=C(CCNC(=O)c1ccccc1)OCC(=O)c1ccccc1 | 0.0 | 3.8% | 12.7% | 2.0% | 10.7%
N#C/C(=C\c1c(Oc2ccc(Br)cc2)nc2ccccn2c1=O)c1nc2ccccc2s1 | / | -73.1% | / | 16.4µM* | /
COc1ccc(C)cc1NC(=O)c1nnn(-c2c(C)cccc2C)c1C | / | ? | / | 16.4µM* | /
O=C1/C(=C/c2ccccc2[N+](=O)[O-])COc2ccccc21 | -104.0* | 2.59µM* | 8.2µM* | ? | 18.4µM*
CCc1nnc(NC(=O)C(CC)CC)s1 | 0.0 | 2.3% | 8.3% | 21.4% | 5.5%
CN(C)c1ccc(-c2ccnc3c2CC(C)(C(=O)NCc2ccncc2)O3)cc1 (centres undefined) | 2.9 | ? | -4.5% | ? | 0.0%
O=c1c2ccccc2nc(COc2ccccc2)n1/N=C/c1ccc(O)c(O)c1 | -27.0 | 14.6µM* | 4.3% | 10.3µM* | -11.8%
O=[N+]([O-])c1cc(S(=O)(=O)N2CCOCC2)ccc1NS(=O)(=O)c1ccccc1 | -82.9* | 21.3% | -1.8% | -21.6% | 11.7%
Cn1cc(CCC(=O)NCc2cccc(Cl)c2)c2ccccc21 | -22.1 | -14.6% | -18.1% | -20.7% | -5.1%
CC(C)N(Cc1nc(-c2ccc(Cl)cc2)no1)C(=O)CCCN1C(=O)c2ccccc2C1=O | 0.5 | ? | -3.8% | -25.7% | -1.4%
N#CN(Cc1ccccc1)Cc1ccccc1 | -63.9* | -21.8% | 3.6% | -12.3% | -3.6%
COc1ccc(OC)c(NC(=O)COC(=O)COc2ccc(Nc3ccccc3)cc2)c1 | -3.5 | 0.6% | 14.1% | -7.8% | 15.1%
COc1cc(CNCCc2ccccc2)ccc1OCC(N)=O | -6.9 | -16.6% | 6.1% | -1.6% | 6.2%
SMILES | IL1B secr inh | DT40 TDP1 CPT | HT1080NT lethal | DT40 TDP1 no CPT | HT1080 IDH1KD tx
C=CCN(c1ccccc1)S(=O)(=O)c1ccc2c(c1)oc(=O)n2C | 0.5 | ? | 0.0% | -7.5% | -13.9%
Cc1ccc2nc(C(C)(C)C)c(Cc3ccccc3C(F)(F)F)n2c1 | -8.5 | 16.4µM* | ? | 14.6µM* | ?
O=C(CCN1CCCCO1)N1CCCC(Nc2ccc(F)cc2)C1 (centres undefined) | -5.9 | 10.8% | 6.2% | -3.6% | 6.3%
COc1cccc(C(=O)c2sc(Nc3ccc(F)c(Cl)c3)nc2N)c1 | / | 2.0% | / | -15.7% | /
Cc1ccc(Cn2cc(CN3CC(N4CCN(Cc5cccc(C)c5)CC4)CS3(=O)=O)nn2)cc1 (centres undefined) | -4.7 | ? | -1.2% | ? | -1.7%
C[C@H](CC[C@@H]1OC1(C)C)C1CC[C@H]2[C@@H]3CC=C4C[C@@H](O)CC[C@]4(C)[C@H]3CC[C@]12C (some centres undefined) | / | ? | / | -18.9% | /
COc1cc2c(cc1OC)CN(c1ccc(F)cc1[N+](=O)[O-])CC2 | -66.9* | -24.5% | -1.2% | ? | -10.6%
Clc1ccc(-c2nc3c4ccccc4ccn3c2Cc2cccc(Cl)c2)cc1 | 53.3 | ? | 0.7% | 7.31µM* | 0.5%
COC(=O)[C@@]1(Cc2ccc(F)cc2)[C@H]2c3cc(C(=O)N4CCCC4)n(CCCNc4ncc(C(F)(F)F)cc4Cl)c3C[C@H]2CN1C(=O)c1ccccc1 | 0.0 | ? | -24.0% | 16.4µM* | -21.8%
O=C(Nc1cccc(Cl)c1)N1CCCC1 | -18.3 | 16.4µM* | 14.6% | 25.9µM* | 5.9%
CC(=O)Nc1ccc(C2=NN(c3ccccc3)C(c3ccccc3)C2)cc1 (centres undefined) | 34.8 | ? | -15.0% | 23.1µM* | -24.1%
COc1ccc(-n2nc(C(=O)NCC(=O)NCCCN3CCN(C)CC3)c3ccccc3c2=O)cc1 | -2.1 | -0.9% | 3.6% | ? | 3.8%
O=C(Nc1ccccc1)Nc1ccccc1Br | -9.4 | 14.6µM* | -11.6% | ? | 0.2%
CCOC(=O)CCc1c(C)c2cc3c(c(C)c2oc1=O)OCN(CCc1ccccc1OC)C3 | / | 29.1µM* | / | ? | /

Screens deposited in PubChem BioAssay by National Center for Advancing Translational Sciences (NCATS).
